The source of these data is PubChem BioAssay AID429 (Emory University Molecular Libraries Screening Center, 2006).

Molecules are shown by their SMILES. In all, about 64,000 compounds went through this assay and about 220 (0.34%) were called active.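 Rule for the calls: active = inhibition above 50%; inactive = the rest.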 For the sample, actives were picked, then their nearest neighbours and some compounds at random.

The target of this assay is Heat shock protein HSP 90-alpha (Homo sapiens) (UniProt P07900). Put plainly: tumor Hsp90 inhibitors, primary screen, cell lysate, fluorescence polarization, NCI-N417 lysate (AID 429).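 Note: 0% = tracer plus lysate wells and 100% = tracer alone without lysate.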 The following applies: NCI-N417 lysate Hsp90, Cy3B-geldanamycin FP displacement; at 30 µM; stronger effect = higher value.
Regarding `Cc1ccc(C(=O)Nc2nnc(-c3cccs3)s2)cc1C`, the inhibition is -0.3% (inactive).

For the compound `O=c1c(F)cn(C2CCCO2)c(=O)n1Cc1ccccc1Cl` (centres undefined), the inhibition was -6.6% (inactive).

Turning to `CCOC(=O)CSc1nc2c(sc(=S)n2CCc2ccccc2)c(=O)n1Cc1ccco1`, the inhibition is -1.25% (inactive).

For `Nc1cc(O)cc2cccnc12`, the inhibition was 150% (active).

For `CCN(CC)Cc1c(C(=O)OC)nnn1-c1nonc1N`, the inhibition was -0.51% (inactive).

Regarding `O=C(O)CCC(=O)N(Cc1ccco1)c1nc(-c2ccccc2)cs1`, the inhibition was -1.19% (inactive).

As for `CCCCc1nc2ccccc2c(=O)n1NC(=O)c1c(O)c2cccc3c2n(c1=O)CC3`, the inhibition was -2.36% (inactive).

Regarding `O=C(CCc1ccccc1)Nc1ccc(NC(=O)C2CC2)nc1`, the inhibition was -2.83% (inactive).

Regarding `COc1cc(NCCCC#N)c2ncccc2c1`, the inhibition is -2.3% (inactive).

In the case of `COc1cc(NS(=O)(=O)c2cccc3nsnc23)c2ncccc2c1`, the inhibition is 0.42% (inactive).

With `CC(=O)N1CCC(C(=O)Nc2nc(-c3ccccc3)ns2)CC1`, the inhibition is -2.79% (inactive).

For `CCCc1nc2ccccc2c(=O)n1NC(=O)c1c(O)c2ccccc2[nH]c1=O`, the inhibition is -3.13% (inactive).

Turning to `O=C(Nc1nccs1)C1CCCN1S(=O)(=O)c1cccc2cccnc12` (centres undefined), the inhibition was -1.15% (inactive).

Take `O=C(CN(c1ccc2c(c1)OCCO2)S(=O)(=O)c1ccccc1)Nc1ccc2c(c1)OCO2`: the inhibition was 31.2% (inactive).

Turning to `COC(=O)[C@@H](NC(=O)NCc1cccc(OC)c1)C(C)C`, the inhibition is -1.26% (inactive).

For the compound `CCOc1ccc(N(CC(=O)NCc2ccc(OC)cc2)S(=O)(=O)c2c(C)noc2C)cc1`, the inhibition was -5.24% (inactive).

`CC[C@@H]1Cc2cc(O)ccc2C2=C1c1ccc(O)cc1C[C@H]2CC`: the inhibition is 14.4% (inactive).

In the case of `Cc1nc2ccc(S(=O)(=O)NCC(=O)O)cc2s1`, the inhibition was -1.11% (inactive).

With `O=C(c1ccc2c(c1)OCO2)N1CCNc2ccccc2C1`, the inhibition is -1.64% (inactive).

Turning to `Cc1cccc(Cn2c(N3CCN(c4ccccc4)CC3)nc3c2c(=O)n(C)c(=O)n3C)c1`, the inhibition is -2.67% (inactive).

Take `CCOc1ccc(CCNC(=O)C2CCN(c3ccc(N4CCOCC4)nn3)CC2)cc1OCC`: the inhibition was -1.25% (inactive).

`Cn1cccc1C1(C(F)(F)F)NCCNC1=O` (centres undefined): the inhibition was -0.05% (inactive).

Consider `NC(=NC(=O)c1ccccc1)C1=C(O)CCC1=O`, for which the inhibition is 0.78% (inactive).

Consider `C#CCCCNc1cc(OC)cc2cccnc12`, for which the inhibition was -1.17% (inactive).

Regarding `CCC(Sc1nncn1C)C(=O)Nc1nnc(-c2ccc(Cl)cc2)s1` (centres undefined), the inhibition is -2.78% (inactive).

For the compound `COc1ccc(-c2nc(CS(=O)CC(=O)NCc3cccnc3)c(C)o2)cc1OC` (centres undefined), the inhibition was -3.8% (inactive).

With `C=CC1(C)CC(=O)C2(O)C(C)(O1)C(OC(C)=O)C(O)C1C(C)(C)CCC(O)C12C` (centres undefined), the inhibition was -0.45% (inactive).

For the compound `O=C(O)CSC(NC(=O)c1cccnc1)(C(F)(F)F)C(F)(F)F`, the inhibition was -0.65% (inactive).

Regarding `O=C1C=C(NCCNc2c(F)c(F)c(CO)c(F)c2F)CCC1`, the inhibition is -1.66% (inactive).

For the compound `O=C(CCOc1ccccc1)NCc1ccccc1`, the inhibition was 2.46% (inactive).

With `O=S1(=O)CCN2C(=N1)SC1=C2CCN(Cc2ccccc2)C1`, the inhibition is 1.02% (inactive).

As to `COc1ccc(Cl)cc1S(=O)(=O)Nc1cccc(C(=O)O)c1`, the inhibition was -0.7% (inactive).

With `CC(=O)/C(C)=N/O`, the inhibition is 5.45% (inactive).

Consider `COc1ccccc1Oc1ccc(S(=O)(=O)Nc2cccnc2)cc1`, for which the inhibition was -4.43% (inactive).

Regarding `CC(C)Cn1c(N)c(C(=O)NCc2cccs2)c2nc3ccccc3nc21`, the inhibition is -3.05% (inactive).

On to `Nc1ccc2c3c(cccc13)C(=O)NC2=O`, for which the inhibition is 7.71% (inactive).

`CCCOC(=O)Cc1c(O)c2ccccc2[nH]c1=O`: the inhibition is 1.56% (inactive).

For the compound `Cc1c(-c2nn(C)c(=O)c3ccccc23)oc2ccc(F)cc2c1=O`, the inhibition was 89.8% (active).

In the case of `CCOc1cccc(/C(O)=C2/C(=O)C(=O)N(CCOC)C2c2ccncc2)c1` (centres undefined), the inhibition is 2.34% (inactive).

For the compound `CCN(CC)S(=O)(=O)c1ccc(C(=O)Nc2cc(Br)cc3cccnc23)cc1`, the inhibition is 1.06% (inactive).

Consider `COC(=O)c1cc(S(=O)(=O)NC2CCN(Cc3ccccc3)CC2)cn1C`, for which the inhibition is -0.68% (inactive).

As to `O=C(NCCN1CCOCC1)c1c(F)c(F)c(F)c(F)c1F`, the inhibition is -0.16% (inactive).

As to `COc1ccc(C(=O)NCc2cn3ccccc3n2)cc1`, the inhibition is 2.11% (inactive).

As to `CSCC[C@H](NC(=O)NCCc1ccc(F)cc1)C(=O)O`, the inhibition is -0.8% (inactive).

On to `Cc1ccc(S(=O)(=O)NC(=O)N2CCCC(C)(C)C2)cc1`, for which the inhibition is -0.1% (inactive).

Take `Cc1cccn2c(=O)c3cc(C(=O)N4COCC4(C)C)n(C)c3nc12`: the inhibition is 0.48% (inactive).

As to `COc1ccc(-n2nc3c(c2NC(=O)Cc2cccc(C)c2)CS(=O)C3)cc1` (centres undefined), the inhibition is -2.13% (inactive).

Take `COc1cc(NCS(=O)(=O)c2ccc(C)cc2)c2ncccc2c1`: the inhibition is -1.2% (inactive).

As for `CN(C)c1cc(N)c2ccccc2n1` (tested in a mixture with another compound), the inhibition was -9.07% (inactive).

Turning to `CCCCn1c(=S)[nH]c2ncccc2c1=O`, the inhibition is -6.13% (inactive).

Regarding `COc1cccc(CN2C(=O)CCC2(C)C(=O)NC2CCCCCC2)c1` (centres undefined), the inhibition is -0.1% (inactive).

Consider `Cc1ccc2[nH]c3c(c2c1)CN(C(=O)CN1CCN(c2ccccc2)CC1)CC3`, for which the inhibition was 92.3% (active).

Take `NS(=O)(=O)c1ccc(CCNC(=O)Nc2ccc(Cl)cc2)cc1`: the inhibition was -2.49% (inactive).

For `Cc1ccc(C)c(N(CC(=O)NCc2ccco2)C(=O)CCC(=O)Nc2ccccn2)c1`, the inhibition was -5.16% (inactive).

As to `Cc1nn(-c2ccccc2)c(C)c1C(=O)OCC(=O)NC(=O)NC1CCCCC1`, the inhibition is -2.89% (inactive).

Turning to `Cn1c(=O)c2c(nc(SCC(=O)Nc3ccccc3N3CCCCC3)n2C)n(C)c1=O`, the inhibition is -1.91% (inactive).

For `O=S1(=O)CC(NCc2ccccc2)C(Nc2ccc(Cl)cc2)C1` (centres undefined), the inhibition was 1.54% (inactive).

As for `CCNC(=O)CCc1nc(-c2ccc(C(C)(C)C)cc2)no1`, the inhibition was -1.56% (inactive).

With `CSCCC(NS(=O)(=O)/C=C/c1ccccc1)C(=O)N1CCC(C)CC1` (centres undefined), the inhibition is 0.46% (inactive).
